According to PubChem BioAssay (NCATS):
Inconclusive results are not listed. Where a call stands in place of a potency, no number is given. A number with no mark means an inactive call. Active and inactive are the calls of the source. Calls come from the whole dose curve. Starred links: 1 amine or outer side, 2 acyl side, 3 side chain; linkers in the order of their positions; H or OH if unused. Positions of bridges follow the written chain, without caps; N, C: chain ends. Non-standard residues stand in square brackets, D forms with d. Residues, ends and D or L forms follow the SMILES beside them. ξ: configuration not given here. *: point of attachment. ΔAla(3-NHCONH2) = NC(=O)NC=C(N)C(=O)O; X1 = NC1=NCCC(C(N[*:1])C(=O)[*:2])N1; ξβ3hOrn = NCCCC(N)CC(=O)*; Dap = NC[CH](N)C(=O)O

Assay: Primary qHTS for inhibitors of SARS-S pseudo-typed particle cell entry (AID 1479145); note: nearly all actives have a fitted effect of over 45% in size; note: potency is the fitted concentration of half-maximal effect
Conditions: SARS-S pseudotyped particle cell entry, luciferase reporter; series mostly up to 57.1 µM; activity change, negative = inhibition: at the top concentration

SMILES	activity change, negative = inhibition	outcome	Potency
CN(C)[C@@H]1C(=O)C(C(N)=O)=C(O)[C@@]2(O)C(=O)C3=C(O)c4c(O)ccc(Cl)c4[C@@H](O)[C@H]3C[C@@H]12	0.3%	–	–
Cc1cc(C)cc(OCC2CNC(=O)O2)c1 (centres undefined)	-9.54%	–	–
CN/C(=C\[N+](=O)[O-])NCCSCc1ccc(CN(C)C)o1	–	inactive	–
NS(=O)(=O)c1cc2c(cc1Cl)NC=NS2(=O)=O	–	inactive	–
COc1ccccc1OCC(O)COC(N)=O (centres undefined)	3.07%	–	–
C[C@@H](c1ncncc1F)C(O)(Cn1cncn1)c1ccc(F)cc1F (some centres undefined)	-21.2%	–	–
NNCCc1ccccc1	–	inactive	–
CC(=O)SC[C@@H](C)C(=O)N1CCC[C@H]1C(=O)N[C@@H](Cc1ccccc1)C(=O)O	-25.8%	–	–
CC(=O)OCC(CCn1cnc2cnc(N)nc21)COC(C)=O	-12.1%	–	–
N[C@@H](C(=O)N[C@@H]1C(=O)N2C(C(=O)O)=C(Cl)CS[C@H]12)c1ccccc1	-16.1% [at 11.4 µM]	–	–
O=C1NC(=O)C(c2ccccc2)(c2ccccc2)N1	–	inactive	–
COC(=O)[C@@H]1CC2=CC(=O)CC[C@]2(C)[C@@]23O[C@@H]2C[C@@]2(C)[C@@H](CC[C@@]24CCC(=O)O4)[C@H]13	–	inactive	–
CN(CCOc1ccc(CC2SC(=O)NC2=O)cc1)c1ccccn1 (centres undefined)	-15.6%	–	–
CN(C)CCCN1c2ccccc2CCc2ccc(Cl)cc21	–	–	28.2 µM (active)
CCOc1ccc2ccccc2c1C(=O)N[C@@H]1C(=O)N2[C@@H]1SC(C)(C)[C@@H]2C(=O)O	-17.7%	–	–
CO/N=C(\C(=O)N[C@@H]1C(=O)N2C(C(=O)O)=C(CSc3nc(=O)c(O)nn3C)CS[C@H]12)c1csc(N)n1	–	inactive	–
CCCc1nc2c(C)cc(-c3nc4ccccc4n3C)cc2n1Cc1ccc(-c2ccccc2C(=O)O)cc1	–	inactive	–
O=C1CCC(N2C(=O)c3ccccc3C2=O)C(=O)N1 (centres undefined)	-2.74%	–	–
NC(=O)c1cn(Cc2c(F)cccc2F)nn1	-23.1%	–	–

SMILES	activity change, negative = inhibition	outcome	Potency
CN(C)CCc1c[nH]c2ccc(CS(=O)(=O)N3CCCC3)cc12	-15.1%	–	–
COc1ccc(C(CN(C)C)C2(O)CCCCC2)cc1 (centres undefined)	-3.54%	–	–
CCOC(=O)[C@H](CCc1ccccc1)N[C@@H](C)C(=O)N1[C@H](C(=O)O)C[C@@H]2CCC[C@@H]21	-12.6%	–	–
O=C(O)CCCc1ccccc1	–	inactive	–
Cc1ccc(S(=O)(=O)NC(=O)NN2CCCCCC2)cc1	-25%	–	–
O=c1[nH]cnc2c1ncn2[C@H]1CC[C@@H](CO)O1	–	inactive	–
CC(C)NCC(O)COc1cccc2[nH]ccc12 (centres undefined)	-2.12%	–	–
CC(C)(C)C(=O)OCOP(=O)(COCCn1cnc2c(N)ncnc21)OCOC(=O)C(C)(C)C	-100%	–	–
CC(=O)Oc1cc2c(s1)CCN(C(C(=O)C1CC1)c1ccccc1F)C2 (centres undefined)	–	inactive	–
C[C@](N)(Cc1ccc(O)c(O)c1)C(=O)O	-5.01%	–	–
CS(=O)(=O)OCCCCOS(C)(=O)=O	-3.45%	–	–
CCn1cc(C(=O)O)c(=O)c2ccc(C)nc21	–	inactive	–
Nc1cccc2c1CN(C1CCC(=O)NC1=O)C2=O (centres undefined)	4.49%	–	–
Cc1onc(-c2c(Cl)cccc2Cl)c1C(=O)N[C@@H]1C(=O)N2[C@@H]1SC(C)(C)[C@@H]2C(=O)O	-26.8%	–	–
NCCCC(N)CC(=O)NCC1NC(=O)C(CO)NC(=O)C(N)CNC(=O)C(C2CCN=C(N)N2)NC(=O)C(=CNC(N)=O)NC1=O (stereo not drawn) (H-[Dap]S[Dap](ξβ3hOrn)[ΔAla(3-NHCONH2)][X1]; lactam 1-C; configuration not given here)	–	inactive [at 0.573 µM]	–
CC[C@]1(O)C[C@@H]2CN(CCc3c([nH]c4ccccc34)[C@@](C(=O)OC)(c3cc4c(cc3OC)N(C)[C@H]3[C@@](O)(C(=O)OC)[C@H](OC(C)=O)[C@]5(CC)C=CCN6CC[C@]43[C@@H]65)C2)C1	-27.7%	–	–
C[C@@H](O)[C@H]1C(=O)N2C(C(=O)O)=C(S[C@@H]3CN[C@H](CNS(N)(=O)=O)C3)[C@H](C)[C@H]12	-22.1%	–	–
COc1cc(C(=O)NCc2ccc(OCCN(C)C)cc2)cc(OC)c1OC	–	inactive	–

Assay: Primary qHTS for Huh7 cytotoxicity: counterscreen for inhibitors of MERS-S pseudotyped particle cell entry (AID 1479147)
Conditions: cell viability read-out; series mostly up to 57.1 µM; activity change, negative = cytotoxicity: at the top concentration

SMILES	outcome	activity change, negative = cytotoxicity
CN(C)[C@@H]1C(=O)C(C(N)=O)=C(O)[C@@]2(O)C(=O)C3=C(O)c4c(O)ccc(Cl)c4[C@@H](O)[C@H]3C[C@@H]12	inactive	–
Cc1cc(C)cc(OCC2CNC(=O)O2)c1 (centres undefined)	inactive	–
CN/C(=C\[N+](=O)[O-])NCCSCc1ccc(CN(C)C)o1	inactive	–
NS(=O)(=O)c1cc2c(cc1Cl)NC=NS2(=O)=O	inactive	–
COc1ccccc1OCC(O)COC(N)=O (centres undefined)	inactive	–
C[C@@H](c1ncncc1F)C(O)(Cn1cncn1)c1ccc(F)cc1F (some centres undefined)	inactive	–
NNCCc1ccccc1	inactive	–
CC(=O)SC[C@@H](C)C(=O)N1CCC[C@H]1C(=O)N[C@@H](Cc1ccccc1)C(=O)O	inactive	–
CC(=O)OCC(CCn1cnc2cnc(N)nc21)COC(C)=O	inactive	–
N[C@@H](C(=O)N[C@@H]1C(=O)N2C(C(=O)O)=C(Cl)CS[C@H]12)c1ccccc1	inactive [at 11.4 µM]	–
O=C1NC(=O)C(c2ccccc2)(c2ccccc2)N1	inactive	–
COC(=O)[C@@H]1CC2=CC(=O)CC[C@]2(C)[C@@]23O[C@@H]2C[C@@]2(C)[C@@H](CC[C@@]24CCC(=O)O4)[C@H]13	inactive	–
CN(CCOc1ccc(CC2SC(=O)NC2=O)cc1)c1ccccn1 (centres undefined)	inactive	–
CN(C)CCCN1c2ccccc2CCc2ccc(Cl)cc21	–	-22.6%
CCOc1ccc2ccccc2c1C(=O)N[C@@H]1C(=O)N2[C@@H]1SC(C)(C)[C@@H]2C(=O)O	–	-0.726%
CO/N=C(\C(=O)N[C@@H]1C(=O)N2C(C(=O)O)=C(CSc3nc(=O)c(O)nn3C)CS[C@H]12)c1csc(N)n1	inactive	–
CCCc1nc2c(C)cc(-c3nc4ccccc4n3C)cc2n1Cc1ccc(-c2ccccc2C(=O)O)cc1	inactive	–
O=C1CCC(N2C(=O)c3ccccc3C2=O)C(=O)N1 (centres undefined)	inactive	–
NC(=O)c1cn(Cc2c(F)cccc2F)nn1	inactive	–

SMILES	outcome	activity change, negative = cytotoxicity
CN(C)CCc1c[nH]c2ccc(CS(=O)(=O)N3CCCC3)cc12	inactive	–
COc1ccc(C(CN(C)C)C2(O)CCCCC2)cc1 (centres undefined)	inactive	–
CCOC(=O)[C@H](CCc1ccccc1)N[C@@H](C)C(=O)N1[C@H](C(=O)O)C[C@@H]2CCC[C@@H]21	–	-6.36%
O=C(O)CCCc1ccccc1	–	0.702%
Cc1ccc(S(=O)(=O)NC(=O)NN2CCCCCC2)cc1	inactive	–
O=c1[nH]cnc2c1ncn2[C@H]1CC[C@@H](CO)O1	inactive	–
CC(C)NCC(O)COc1cccc2[nH]ccc12 (centres undefined)	–	2.95%
CC(C)(C)C(=O)OCOP(=O)(COCCn1cnc2c(N)ncnc21)OCOC(=O)C(C)(C)C	–	-13.6%
CC(=O)Oc1cc2c(s1)CCN(C(C(=O)C1CC1)c1ccccc1F)C2 (centres undefined)	inactive	–
C[C@](N)(Cc1ccc(O)c(O)c1)C(=O)O	inactive	–
CS(=O)(=O)OCCCCOS(C)(=O)=O	inactive	–
CCn1cc(C(=O)O)c(=O)c2ccc(C)nc21	inactive	–
Nc1cccc2c1CN(C1CCC(=O)NC1=O)C2=O (centres undefined)	inactive	–
Cc1onc(-c2c(Cl)cccc2Cl)c1C(=O)N[C@@H]1C(=O)N2[C@@H]1SC(C)(C)[C@@H]2C(=O)O	inactive	–
NCCCC(N)CC(=O)NCC1NC(=O)C(CO)NC(=O)C(N)CNC(=O)C(C2CCN=C(N)N2)NC(=O)C(=CNC(N)=O)NC1=O (stereo not drawn) (H-[Dap]S[Dap](ξβ3hOrn)[ΔAla(3-NHCONH2)][X1]; lactam 1-C; configuration not given here)	–	3.81% [at 0.573 µM]
CC[C@]1(O)C[C@@H]2CN(CCc3c([nH]c4ccccc34)[C@@](C(=O)OC)(c3cc4c(cc3OC)N(C)[C@H]3[C@@](O)(C(=O)OC)[C@H](OC(C)=O)[C@]5(CC)C=CCN6CC[C@]43[C@@H]65)C2)C1	inactive	–
C[C@@H](O)[C@H]1C(=O)N2C(C(=O)O)=C(S[C@@H]3CN[C@H](CNS(N)(=O)=O)C3)[C@H](C)[C@H]12	inactive	–
COc1cc(C(=O)NCc2ccc(OCCN(C)C)cc2)cc(OC)c1OC	inactive	–
